Measured values reported in the supplement of paper PMC12669032.
Where “and” joins values, the source holds several entries; their conditions need not be identical. Identical values can stand only once.

Experiments:
Assay in all cases: growth AUC relative to DMSO control (median of replicates) (fraction); higher = more growth (less inhibition), active = hit call of the paper
Conditions in all cases: 20 µM; 24 h;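 active = AUC reduced over 20% with Padj below 0.05 in at least 2 of 3 replicates; inactive = otherwise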
Akkermansia muciniphila = test system: Akkermansia muciniphila
Method in brief: (§1)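 In round-bottom 96-well plates sealed with pierced gas-permeable seals, gut bacterial monocultures in mGAM were grown anaerobically at 37 °C from OD600 0.05 with 20 µM compound (1% DMSO). OD600 readings were taken hourly for 24 h, and the minimum OD was set to 0. Area under the growth curve was then normalised to the plate median of solvent-only wells, or to row and column medians on the industrial chemical plate. The value given is the median of three biological replicates grown on separate days.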

Bacteroides caccae = test system: Bacteroides caccae
Method in brief: as §1

Bacteroides clarus = test system: Bacteroides clarus
Method in brief: as §1

Bacteroides dorei = test system: Bacteroides dorei
Method in brief: as §1

Bacteroides stercoris = test system: Bacteroides stercoris
Method in brief: as §1

[1] = test system: Bacteroides thetaiotaomicron
Method in brief: as §1

Bacteroides uniformis = test system: Bacteroides uniformis
Method in brief: as §1

[2] = test system: Bifidobacterium longum subsp. longum
Method in brief: as §1

Clostridium difficile = test system: Clostridium difficile
Method in brief: as §1

Collinsella aerofaciens = test system: Collinsella aerofaciens
Method in brief: as §1

Measured: growth AUC

CC(Cc1ccc(C(C)(C)C)cc1)CN1CCCCC1 (stereo unspecified)
inactive: Akkermansia muciniphila 0.735 | Bacteroides caccae 0.963 | Bacteroides clarus 0.951 | Bacteroides dorei 1.01 | Bacteroides stercoris 1.15 | [1] 0.974 | Bacteroides uniformis 1.02 | [2] 0.99 | Clostridium difficile 0.971 | Collinsella aerofaciens 0.959

CCC(C)c1cc([N+](=O)[O-])cc([N+](=O)[O-])c1O (stereo unspecified)
inactive: Akkermansia muciniphila 1.07 | Bacteroides caccae 0.967 | Bacteroides clarus 0.879 | Bacteroides dorei 0.902 | Bacteroides stercoris 0.865 | [1] 0.876 | Bacteroides uniformis 0.889 | [2] 0.981 | Clostridium difficile 0.951 | Collinsella aerofaciens 0.956

CNC(=O)/C=C(\C)OP(=O)(OC)OC
inactive: Akkermansia muciniphila 1.05 | Bacteroides caccae 1.03 | Bacteroides clarus 0.991 | Bacteroides dorei 1.02 | Bacteroides stercoris 1.09 | [1] 1.01 | Bacteroides uniformis 1.01 | [2] 0.947 | Clostridium difficile 1.04 | Collinsella aerofaciens 1.04

Oc1c(Br)cc(Br)cc1Br
inactive: Akkermansia muciniphila 0.965 | Bacteroides caccae 0.916 | Bacteroides clarus 0.917 | Bacteroides dorei 1.01 | Bacteroides stercoris 1.22 | [1] 1.01 | Bacteroides uniformis 0.966 | [2] 0.984 | Clostridium difficile 0.982 | Collinsella aerofaciens 0.991

Cc1cc(C)nc(NC(=O)NS(=O)(=O)c2ccccc2C(=O)OC2COC2)n1
active: [1] 0.752
inactive: Akkermansia muciniphila 1.03 | Bacteroides caccae 0.952 | Bacteroides clarus 0.973 | Bacteroides dorei 0.945 | Bacteroides stercoris 1.04 | Bacteroides uniformis 1.03 | [2] 0.858 | Clostridium difficile 1.05 | Collinsella aerofaciens 0.98

CSc1nc(NC(C)C)nc(NC(C)C)n1
inactive: Akkermansia muciniphila 0.876 | Bacteroides caccae 1.02 | Bacteroides clarus 0.976 | Bacteroides dorei 1.01 | Bacteroides stercoris 0.95 | [1] 0.949 | Bacteroides uniformis 0.983 | [2] 1.08 | Clostridium difficile 1.02 | Collinsella aerofaciens 1.04

O=[N+]([O-])c1ccc2ccc3cccc4ccc1c2c34
inactive: Akkermansia muciniphila 0.948 | Bacteroides dorei 0.851 | Bacteroides uniformis 0.877 | [2] 1.3 | Clostridium difficile 0.913 | Collinsella aerofaciens 0.983
active: Bacteroides caccae 0.59 | Bacteroides clarus 0.783 | Bacteroides stercoris 0.179 | [1] 0.737

COP(=O)(OC)Oc1ccc([N+](=O)[O-])cc1
inactive: Akkermansia muciniphila 1.17 | Bacteroides caccae 0.989 | Bacteroides clarus 1.03 | Bacteroides dorei 1.02 | Bacteroides stercoris 1.01 | [1] 0.991 | Bacteroides uniformis 1 | [2] 1.07 | Clostridium difficile 1.04 | Collinsella aerofaciens 0.948

CO/N=C(/C1=NOCCO1)c1ccccc1Oc1ncnc(Oc2ccccc2Cl)c1F
inactive: Akkermansia muciniphila 0.963 | Bacteroides caccae 0.987 | Bacteroides clarus 0.957 | Bacteroides dorei 0.938 | Bacteroides stercoris 0.941 | [1] 0.961 | Bacteroides uniformis 0.963 | [2] 0.845 | Clostridium difficile 0.948 | Collinsella aerofaciens 1.02

O=[N+]([O-])NC1=NCOCN1Cc1cnc(Cl)s1
inactive: Akkermansia muciniphila 1.23 | Bacteroides caccae 0.994 | Bacteroides clarus 1.04 | Bacteroides dorei 1.01 | Bacteroides stercoris 1.19 | [1] 0.979 | Bacteroides uniformis 0.964 | [2] 0.917 | Clostridium difficile 0.999 | Collinsella aerofaciens 0.971

CCCN(CCC)c1c([N+](=O)[O-])cc(C(F)(F)F)cc1[N+](=O)[O-]
inactive: Akkermansia muciniphila 1.02 | Bacteroides caccae 1.02 | Bacteroides clarus 1.04 | Bacteroides dorei 1.03 | Bacteroides stercoris 1.05 | [1] 0.976 | Bacteroides uniformis 1.01 | [2] 1.1 | Clostridium difficile 1 | Collinsella aerofaciens 1.01

CNC(=S)S
inactive: Akkermansia muciniphila 1.07 | Bacteroides caccae 1.01 | Bacteroides clarus 1.04 | Bacteroides dorei 0.996 | Bacteroides stercoris 1.08 | [1] 1.02 | Bacteroides uniformis 1 | [2] 1.37 | Clostridium difficile 0.999 | Collinsella aerofaciens 0.996

CCC(C)(NC(=O)c1cc(Cl)c(C)c(Cl)c1)C(=O)CCl (stereo unspecified)
inactive: Akkermansia muciniphila 0.877 | Bacteroides caccae 0.949 | Bacteroides clarus 0.895 | Bacteroides dorei 0.967 | Bacteroides stercoris 0.86 | [1] 0.908 | Bacteroides uniformis 0.861 | [2] 0.953 | Collinsella aerofaciens 1
active: Clostridium difficile 0.496

Oc1ccc(Cl)cc1
inactive: Akkermansia muciniphila 0.989 | Bacteroides caccae 0.997 | Bacteroides clarus 0.952 | Bacteroides dorei 1.01 | Bacteroides stercoris 0.981 | [1] 0.997 | Bacteroides uniformis 0.987 | [2] 0.971 | Clostridium difficile 0.981 | Collinsella aerofaciens 0.988

CCOC(=O)CCN(Cc1ccccc1)SN(C)C(=O)O/N=C(/C)SC
inactive: Akkermansia muciniphila 0.948 | Bacteroides caccae 0.993 | Bacteroides clarus 0.979 | Bacteroides dorei 1.04 | Bacteroides stercoris 1.09 | [1] 0.991 | Bacteroides uniformis 1.09 | [2] 1.03 | Clostridium difficile 1.01 | Collinsella aerofaciens 1.02

CS(=O)(=O)c1ccc(C(=O)C2C(=O)CCCC2=O)c(Cl)c1
inactive: Akkermansia muciniphila 0.92 | Bacteroides caccae 1.01 | Bacteroides clarus 1.01 | Bacteroides dorei 1.01 | Bacteroides stercoris 1.04 | [1] 1.01 | Bacteroides uniformis 1 | [2] 0.967 | Clostridium difficile 1.11 | Collinsella aerofaciens 1.05

CCOP(=S)(OCC)SCCSCC
inactive: Akkermansia muciniphila 0.992 | Bacteroides caccae 1.03 | Bacteroides clarus 1.01 | Bacteroides dorei 0.973 | Bacteroides stercoris 1.06 | [1] 1.01 | Bacteroides uniformis 0.973 | [2] 1.02 | Clostridium difficile 0.977 | Collinsella aerofaciens 0.972

N#Cc1c(Cl)cccc1Cl
inactive: Akkermansia muciniphila 0.866 | Bacteroides caccae 1.03 | Bacteroides clarus 0.979 | Bacteroides dorei 1.04 | Bacteroides stercoris 0.989 | [1] 1 | Bacteroides uniformis 0.922 | [2] 0.898 | Clostridium difficile 1.01 | Collinsella aerofaciens 1.02

NC(=S)c1c(Cl)cccc1Cl
inactive: Akkermansia muciniphila 0.917 | Bacteroides caccae 0.943 | Bacteroides clarus 0.97 | Bacteroides dorei 0.935 | Bacteroides stercoris 1.01 | [1] 1.03 | Bacteroides uniformis 0.972 | [2] 1.05 | Clostridium difficile 1.02 | Collinsella aerofaciens 0.962

COP(=O)(NC(C)=O)SC (stereo unspecified)
inactive: Akkermansia muciniphila 0.941 | Bacteroides caccae 1.01 | Bacteroides clarus 0.993 | Bacteroides dorei 0.992 | Bacteroides stercoris 1.02 | [1] 0.978 | Bacteroides uniformis 0.979 | [2] 0.96 | Clostridium difficile 1.01 | Collinsella aerofaciens 1.04

ClC1C(Cl)C(Cl)C(Cl)C(Cl)C1Cl (stereo unspecified)
inactive: Collinsella aerofaciens 1.02 and 1.01 and 1.03

C/C(=N/Nc1nc(C)cc(C)n1)c1ccccc1C
inactive: Akkermansia muciniphila 1.24 | Bacteroides caccae 1.01 | Bacteroides clarus 1.06 | Bacteroides dorei 1 | Bacteroides stercoris 1.1 | [1] 0.963 | Bacteroides uniformis 1.03 | [2] 1.01 | Clostridium difficile 0.99 | Collinsella aerofaciens 0.979

O=P(OC(CCl)CCl)(OC(CCl)CCl)OC(CCl)CCl
inactive: Akkermansia muciniphila 1.09 | Bacteroides caccae 0.845 | Bacteroides clarus 0.999 | Bacteroides dorei 0.87 | Bacteroides stercoris 1.3 | [1] 0.947 | Bacteroides uniformis 0.868 | [2] 1.05 | Clostridium difficile 0.9 | Collinsella aerofaciens 0.948

COP(=S)(OC)SCn1nnc2ccccc2c1=O
inactive: Akkermansia muciniphila 1.09 | Bacteroides caccae 0.98 | Bacteroides clarus 0.977 | Bacteroides dorei 0.877 | Bacteroides stercoris 0.883 | [1] 0.969 | Bacteroides uniformis 0.986 | [2] 0.949 | Clostridium difficile 0.931 | Collinsella aerofaciens 0.941

CC(C)(C)c1ccc(CSc2cnn(C(C)(C)C)c(=O)c2Cl)cc1
inactive: Akkermansia muciniphila 0.971 | Bacteroides caccae 0.95 | Bacteroides clarus 0.959 | Bacteroides dorei 0.991 | Bacteroides stercoris 1.07 | [1] 0.975 | Bacteroides uniformis 0.986 | [2] 0.97 | Clostridium difficile 0.963 | Collinsella aerofaciens 0.999

COc1ncc(F)c2nc(S(=O)(=O)Nc3c(F)cccc3F)nn12
inactive: Akkermansia muciniphila 0.991 | Bacteroides caccae 1.02 | Bacteroides clarus 0.985 | Bacteroides dorei 1.01 | Bacteroides stercoris 1.13 | [1] 0.974 | Bacteroides uniformis 1 | [2] 1.01 | Clostridium difficile 0.994 | Collinsella aerofaciens 1.01

C/C(=N\NC(=O)Nc1cc(F)cc(F)c1)c1ncccc1C(=O)[O-].[Na+]
inactive: Akkermansia muciniphila 1.33 | Bacteroides caccae 1 | Bacteroides clarus 1.01 | Bacteroides dorei 0.77 | Bacteroides stercoris 1.05 | [1] 1.01 | Bacteroides uniformis 0.946 | [2] 0.987 | Clostridium difficile 1 | Collinsella aerofaciens 0.965

CNC(=O)O/N=C(\C)SC
inactive: Akkermansia muciniphila 0.938 | Bacteroides caccae 0.99 | Bacteroides clarus 0.981 | Bacteroides dorei 1.03 | Bacteroides stercoris 1.06 | [1] 0.988 | Bacteroides uniformis 0.988 | [2] 0.91 | Clostridium difficile 0.999 | Collinsella aerofaciens 1.03

CCOP(=S)(OCC)OP(=S)(OCC)OCC
inactive: Akkermansia muciniphila 0.981 | Bacteroides caccae 0.986 | Bacteroides clarus 0.953 | Bacteroides dorei 0.993 | Bacteroides stercoris 1.02 | [1] 0.956 | Bacteroides uniformis 0.988 | [2] 1.01 | Clostridium difficile 0.986 | Collinsella aerofaciens 1.02

C[n+]1ccc(-c2cc[n+](C)cc2)cc1.O.[Cl-].[Cl-]
inactive: Akkermansia muciniphila 0.705 | Bacteroides caccae 0.846 | Bacteroides clarus 1 | Bacteroides dorei 0.996 | Bacteroides stercoris 0.996 | [1] 0.996 | Bacteroides uniformis 1.03 | [2] 1.02 | Clostridium difficile 0.947 | Collinsella aerofaciens 0.947
